CD11b adhes enh – CD11b/CD18-fibrinogen binding enhancement | AID 1499 | K562 CD11b/CD18 adhesion to fibrinogen, ATPlite luminescence | 0.07% of 93,000 active | P05107+P11215 | activation, % at 10 µM;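 active means 10 µM primary screen giving 50% or more activity, confirmed by 40% or more on retest at that dose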
Phagocytosis inh – macrophage phagocytosis inhibition; J774A.1 macrophage IgG-bead phagocytosis, imaging; inhibition, % at 5 µM; 0.07% of 110,000 active; AID 1029;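 active means inhibition above the mean of the plate negative controls plus 5 SD, cut at about 13% in these data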;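 further: phagocytic index as fraction of beads internalized from green versus red external bead signal; plate controls were DMSO negative control for no effect and cytochalasin-D positive control for full effect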
TNAP act mid DEA – activators of human TNAP at intermediate phosphate acceptor; P05186; purified TNAP, CDP-star luminescence, 100 mM DEA, 30 min; stronger effect = higher value; scale: 0 levamisole-inhibited, 1 vehicle-only enzyme; activation factor at 20 µM; 64,000 tested, under 10 active; AID 813;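 active means activation factor of at least 2 at 20 µM, relative to controls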
FAK blocker – inhibitors of human focal adhesion kinase. inhibition, %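 (tested at 7 µM)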. AID 727. Q05397. biochemical FAK kinase activity assay. 0.84% of 97,000 active; in the data active means inhibition above about 19%;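 further: 0% = DMSO and 100% = reference compound high control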
Target sequence (Q05397 whole entry, looked up): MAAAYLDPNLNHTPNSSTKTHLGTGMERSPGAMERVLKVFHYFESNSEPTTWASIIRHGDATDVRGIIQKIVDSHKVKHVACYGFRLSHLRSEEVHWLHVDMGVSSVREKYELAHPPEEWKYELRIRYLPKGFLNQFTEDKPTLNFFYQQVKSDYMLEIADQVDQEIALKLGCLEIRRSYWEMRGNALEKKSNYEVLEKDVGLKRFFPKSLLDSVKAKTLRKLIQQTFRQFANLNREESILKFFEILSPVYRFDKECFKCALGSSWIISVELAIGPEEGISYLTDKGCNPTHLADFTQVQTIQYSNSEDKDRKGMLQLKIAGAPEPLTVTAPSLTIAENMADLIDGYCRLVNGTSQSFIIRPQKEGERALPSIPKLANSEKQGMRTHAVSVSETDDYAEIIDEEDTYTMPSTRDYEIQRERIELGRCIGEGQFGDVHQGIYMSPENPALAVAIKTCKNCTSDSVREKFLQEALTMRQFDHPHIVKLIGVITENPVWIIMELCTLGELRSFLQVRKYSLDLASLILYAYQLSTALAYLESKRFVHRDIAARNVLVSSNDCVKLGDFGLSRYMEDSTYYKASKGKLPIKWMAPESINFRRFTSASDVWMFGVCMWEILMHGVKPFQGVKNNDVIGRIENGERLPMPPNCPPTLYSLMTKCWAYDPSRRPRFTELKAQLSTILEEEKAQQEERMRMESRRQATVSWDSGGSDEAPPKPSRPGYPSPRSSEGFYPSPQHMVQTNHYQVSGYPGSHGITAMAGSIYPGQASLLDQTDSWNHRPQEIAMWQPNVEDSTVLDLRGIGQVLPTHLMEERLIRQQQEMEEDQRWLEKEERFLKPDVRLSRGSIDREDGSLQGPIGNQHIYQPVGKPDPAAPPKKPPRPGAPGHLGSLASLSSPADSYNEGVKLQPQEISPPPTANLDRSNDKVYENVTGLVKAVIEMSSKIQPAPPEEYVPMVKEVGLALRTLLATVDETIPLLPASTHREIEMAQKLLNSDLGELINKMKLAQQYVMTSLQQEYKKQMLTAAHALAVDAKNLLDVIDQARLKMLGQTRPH
CD11b adhes inh – CD11b/CD18-fibrinogen binding inhibition. P05107+P11215. K562 CD11b/CD18 adhesion to fibrinogen, ATPlite luminescence; Mn2+ added to activate the integrin. inhibition, % at 10 µM. 0.54% of 93,000 active;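 active means primary inhibition of 50% or more at 10 µM, then 40% or more on retest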
Numbers without * were called inactive; x = no result shown; + = active, no number; [ ] = another dose, or the depositor's remark. In the library only some 0.96% were active in any assay of this set; here they are far more common.

SMILES	CD11b adhes enh	Phagocytosis inh	TNAP act mid DEA	FAK blocker	CD11b adhes inh
Cn1c(=O)c2c(ncn2CC(=O)OCC(=O)NCc2ccccc2Cl)n(C)c1=O	x	-3	x	x	x
COc1ccc(-c2cc(NCc3ccccn3)n3ncnc3n2)cc1	-1	0	2*	x	-10
COc1ccc(-c2nc(CS(=O)(=O)CC(=O)NCCc3cc(OC)ccc3OC)c(C)o2)cc1	x	x	1	5	x
CCCn1nc([N+](=O)[O-])c(C(C#N)c2nc3ccccc3s2)c(Cl)c1=O (centres undefined)	-8	-1	x	0	95*
COc1ccc(Br)cc1C(=O)Nc1cccc(-c2nnc(-c3ccco3)o2)c1	x	x	0.9	66*	x
Cc1cccnc1NC(=O)CSc1nnc(Cc2ccccc2)o1	x	x	x	0	x
CCCCc1ccc(/C=C2\C(=O)c3ccccc3C(O)=C2C(=O)OCC)cc1	-8	0	x	1	97
CCN(CC)c1ccc(-n2c(O)c(C=C3N=c4ccccc4=N3)sc2=S)cc1	100	x	x	x	2
CCN(CC)S(=O)(=O)c1cc(C(=O)Nc2nncs2)c(Cl)cc1Cl	30	26*	0.9	-4	19
COCC(C)n1c(-c2ccc3c(c2)NC(=O)CO3)csc1=Nc1ccc(OC(F)F)cc1 (centres undefined)	-10	1	x	2	96*
O/N=C/c1cc(Br)ccc1OCc1ccc(F)cc1	x	x	x	18	x
Cc1cc(Cl)cc(Br)c1OCCCCn1cncn1	0	3	1	2	44
O=C(c1ccc(Cl)cc1)N1CCN(c2nc(N3CCCCC3)nc(N3CCCCC3)n2)CC1	x	x	1	x	x
CCOc1ccc(Br)cc1/C(C)=N\NC1=NCCN1	-6	0	x	1	84*
COc1ccc(/C=N/Nc2nncc3ccccc23)cc1	-10	-1	x	x	95*
O=C(Nc1nccs1)C1CCCN1S(=O)(=O)c1ccc(F)cc1 (centres undefined)	-5	+	1	1	0
COc1ccc(-n2c(SCC(=O)N3CCCC3)nc3c([nH]c4ccccc43)c2=O)cc1	x	x	1.1	x	x
O=C1N/C(=N/Nc2ccccc2)S/C1=C\c1ccccc1	-12	-3	x	-12	79*
CC[n+]1c(/C=C/C=C/N(C(C)=O)c2ccccc2)sc2cc(OC)ccc21	x	70*[fluoresces]	x	x	x
CCN(CC)S(=O)(=O)c1ccc(Cl)c(C(=O)Nc2nncs2)c1	-1	-2	0.9	-6	-14
O=S(=O)(/C=C/c1ccccc1)Oc1ccccc1	-1	166*	x	-1	-19
COc1ccc(CCNc2nc(-c3sc(C)nc3C)cs2)cc1OC	-7	1	x	-1	60*
CCOc1ccc2nc(NC(=O)Nc3cccs3)sc2c1	x	x	0.9	x	x
Cc1oc(-c2ccccc2)cc1C(=O)Nc1cccc(C(=O)O)c1	-8	0	0.8	-2	x
CC(Oc1ccc(Cl)cc1Cl)C(=O)Nc1ccc(S(=O)(=O)Nc2cnc3ccccc3n2)cc1 (centres undefined)	6	-1	x	-2	78*
SMILES	CD11b adhes enh	Phagocytosis inh	TNAP act mid DEA	FAK blocker	CD11b adhes inh
CCOC(=O)c1c(C)[nH]c(C)c1C(=O)COC(=O)c1cc2ccccc2cc1O	-4	-8	x	x	62*
NS(=O)(=O)c1cc(C(=O)N2CCc3ccccc32)c(Cl)cc1Cl	-4	0	x	-1	14
Cc1cccc(N2CCN(C(=O)CSCc3c(C)noc3C)CC2)c1C	-9	0	0.9	-1	99*
CCc1ccc(-c2nc(CSCC(=O)N3CCN(c4ncccn4)CC3)c(C)o2)cc1	-7	0	0.9	2	79*
O=C(CN1C(=O)CCC1=O)Nc1nc(-c2nc3ccccc3s2)cs1	x	x	0.9	x	x
Nc1c(-c2cccc([N+](=O)[O-])c2)nc2ccccn12	x	1	x	x	x
CCOC(=O)c1c(C)[nH]c(C)c1C(=O)COC(=O)c1cc2ccccc2cc1OC	x	2	x	x	x
Cc1cc(N2CCN(S(=O)(=O)c3ccc(Cl)cc3)CC2)c2ccccc2n1	-8	-2	1	-1	85*
CN1c2ccccc2C(O)=C(C(=S)Nc2ccc(F)c(Cl)c2)S1(=O)=O	-10	-1	x	-1	84*
CC(=O)Nc1ccc2nc(-c3cccnc3)[nH]c2c1	x	x	0.9	x	x
Cc1ccc(S(=O)(=O)NCc2ccncc2)cc1	-5	0	0.9	-1	69*
Cc1cc(Cl)cc(Br)c1OCCNCC(C)O (centres undefined)	-6	174*	0.9	0	-17
COc1ccc(C(c2c(C)[nH]n(-c3ccccc3)c2=O)c2c(C)[nH]n(-c3ccccc3)c2=O)cc1OC	-4	-12	x	x	52*
Cc1nc(SCC(=O)CC(=O)OC(C)C)c(C#N)c(C)c1C	6	x	0.9	2	-22
Cc1nc(NC(C)C)c2cnn(CCc3ccccc3)c2n1	-4	-1	x	5	-4
Cc1sc2ncnc(NCC(C)(C)N3CCOCC3)c2c1C	-5	-2	x	-2	68*
CCOC(=O)NC(NC(=S)Nc1ccc(OCC)cc1)C(Cl)(Cl)Cl (centres undefined)	x	29*[artifact]	x	x	x
Cc1ccc(-n2nc3c(c2NC(=O)c2ccc(S(=O)(=O)N4CCOCC4)cc2)CSC3)c(C)c1	80*	-2	0.9	2	-10
Cc1c(O)c(CN2CCCC2)cc2c3c(c(=O)oc12)CCC3	-4	-1	0.9	3	0
O=C1C2CCCN2C(=O)N1CCCCN1CCN(CCO)CC1 (centres undefined)	x	1	x	x	x
O=C(Nc1ccc2c(c1)OCCO2)c1coc2ccccc2c1=O	-6	-9	x	x	52*
COCCCNC(=O)c1sc2ncnc(N3CCc4ccccc4C3)c2c1C	x	x	x	23*	x
COc1ccc(-c2cn3c4c(sc3n2)CCCC4)cc1	-4	0	1	1	55*
CC(C)CC(=O)n1sc(NC(=O)c2ccccc2)nc1=O	-7	4	x	-3	55*
O=[N+]([O-])c1ccc(-c2nc(-c3cccs3)c(-c3cccs3)[nH]2)cc1	x	x	x	12	x
SMILES	CD11b adhes enh	Phagocytosis inh	TNAP act mid DEA	FAK blocker	CD11b adhes inh
CC(OC(=O)c1ccccc1NCc1ccco1)C(=O)Nc1ncc(Cl)cc1Cl (centres undefined)	-2	0	0.9	x	6
O=C(NCCc1c[nH]c2ccccc12)c1cccnc1	0	-2	0.9	-1	-5
Cc1nc2c(Br)cc(Br)cc2cc1O	-6	-1	x	2	90*
CC1CCC(C(C)C)C(OC(=O)Cn2c(-c3ccc(F)cc3)[n+](C)c3ccccc32)C1 (centres undefined)	-4	x	x	x	64*
O=C1CC(C2CCCO2)C(=O)N1Cc1ccccc1 (centres undefined)	-2	69*	0.9	-4	-24
CCOc1ccc(/C=C/C(=O)c2cc(Br)ccc(=O)c2O)cc1	x	-2	x	x	x
Clc1ccc(COn2nnc3ccccc32)c(Cl)c1	-2	-1	0.9	0	10
COc1cccc(C(=O)N(c2ccc(OC)cc2OC)C2C=CS(=O)(=O)C2)c1 (centres undefined)	-3	-3	0.9	-6	-8
COc1cccc2c1C(=O)O/C2=C/c1ccc2c(c1)OCO2	0	0	x	8	52*

Screens (PubChem)
